Screening results (PubChem)
The list is not random: actives were taken first. Their share in the collection is about 0.31%.
TRPV1 PAM – HTS Assay for Compounds that Act as Potentiators of the Vanilloid Receptor 1; Transient receptor potential cation channel subfamily V member 1 (Homo sapiens), Q8NER1; 0.02% of 320,000 active; potentiation, % at 8.33 µM; TRPV1-expressing cells, Fluo-8 calcium influx, capsaicin EC20 potentiation; in the data active means potentiation above about 80%; inconclusive means between about 30% and that limit; further: 0% is about no effect
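Cells expressing TRPV1 were dye-loaded with Fluo-8 and read kinetically: 10 s baseline, 3 min after compound (agonist portion), then 2 min after EC20 capsaicin (allosteric enhancer portion). Calcium-bound dye fluorescence at 480/520 nm.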
TRPML1 inh – qHTS for Inhibitors of the Human Mucolipin Transient Receptor Potential 1 (TRPML1) | Mucolipin-1 (Homo sapiens), Q9GZU1 | TRPML1-inducible cells, Ca2+ dye fluorescence, FDSS; stronger effect = lower value; inhibition of EC80 agonist-evoked calcium signal | activity change, negative = inhibition, % (concentration not given with the values) | 0.02% of 390,000 active; in the data active means activity change below about -50%; inconclusive means between about -30% and that limit;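 further: stimulus is agonist 54-4 at its EC80 concentration; on the % scale 0 is the no-effect control and ±100 the full control effect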
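Calcium fluorescence in TRPML1-DL cells induced overnight with Tet: a 110 s read after compound pin addition, then a 110 s antagonist read after challenge with 54-4 at 4 uM final (EC80).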
TRPML1 agonist – qHTS for Agonists of the Human Mucolipin Transient Receptor Potential 1 (TRPML1) | TRPML1-expressing cells, Ca2+ dye fluorescence, FDSS | activation, % (concentration not given with the values) | 0.12% of 410,000 active; in the data active means activation above about 50%; inconclusive means mostly about 30% to 49%; further: 0% is about no effect
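TRPML1-DL cells, Tet-induced overnight (~16 h, 37 degrees C), loaded 45-90 min at room temperature with Ca8 no-wash calcium dye plus quencher. FDSS fluorescence: 10 s baseline, compound pin-transfer, 110 s agonist read, then EC80 54-4 (4uM final) and 110 s antagonist read.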
TRPV1 agonist – HTS Assay for Compounds that Act as Agonists of the Vanilloid Receptor 1. activation, % at 8.33 µM. 0.19% of 320,000 active. TRPV1-expressing cells, Fluo-8 calcium influx, agonist mode. Transient receptor potential cation channel subfamily V member 1 (Homo sapiens), Q8NER1; in the data active means activation above about 80%; inconclusive means between about 30% and that limit; further: 0% is about no effect
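Fluo-8 calcium influx in TRPV1-expressing cells, kinetic read (ex 480/em 520 nm). Compound added and read 3 min for agonist activity, followed by capsaicin at EC20 final and 2 min further read for enhancement.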
Active calls of the source: *; ? = inconclusive; / = no result shown.

SMILES	TRPV1 PAM	TRPML1 inh	TRPML1 agonist	TRPV1 agonist
COc1cc(CNCCc2ccc3c(c2)OCO3)ccc1O	-13	14	1	2
O=C1/C(=C/c2ccc(N(CCCl)CCCl)cc2)Cc2ccccc21	/	/	73*	/
CCCCn1nnnc1C(C1CC1)N1CCC2(CC1)C(=O)NCN2c1ccccc1 (configuration not stated)	/	/	2	/
Cc1cc(/C=C/c2cccc3sc(C)[n+](CCCCI)c23)ccc1N(CCCl)CCCl	/	/	14	/
C/C=C1/C[C@@H](C)[C@@](C)(O)C(=O)OCC2=CCN3CC[C@@H](OC1=O)[C@@H]23	/	59	0	/
CCCCCCCCC(=O)NCc1ccc(O)c(OC)c1	4	-5	2	105*
Cc1c(C(c2ccc(Cl)cc2Cl)c2c(O)c3ccccc3oc2=O)c(=O)n(-c2ccccc2)n1C (configuration not stated)	82*	22	1	-4
CC1CCCN(c2ccc(C(=O)N3CCC4(CC3)OCCO4)cc2[N+](=O)[O-])C1 (configuration not stated)	-9	-3	0	?
O=C(CCCN1CCC2(CC1)C(=O)NCN2c1ccccc1)c1ccc(F)cc1	-5	21	76*	18
NCC(=O)c1ccc(Cl)c(Cl)c1	/	/	0	/
CCOC(=O)C1CCCN(c2ccc([N+](=O)[O-])c3nonc23)C1 (configuration not stated)	-10	-6	89*	105*
CCN(CC)c1ccc(/C=C/[N+](=O)[O-])cc1	-6	1	71*	?
